Experimental data as given in PubChem BioAssay (NCI).
This is part of a sample that, as a whole, favours compounds with a hit. Of some 83,000 tested, about 20% had one in any assay.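 Testing used 96-well plates and a 48-hour single-concentration exposure. Example: -40 means 40% of the starting cells died.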 Active and inactive are the calls of the source. Rule for the calls: active = growth percent below 10; inactive = the rest.

Experiments:
Experiment in all cases: NCI-60 one-dose screen, 48 h (100 = growth as untreated, 0 = no growth, -100 = all killed)
Settings in all cases: 10 µM unless noted
SR leukemia = tested on: SR leukemia
RPMI-8226 leukemia = tested on: RPMI-8226 leukemia
OVCAR-8 ovarian = tested on: OVCAR-8 ovarian
OVCAR-5 ovarian = tested on: OVCAR-5 ovarian
OVCAR-4 ovarian = tested on: OVCAR-4 ovarian
SK-OV-3 ovarian = tested on: SK-OV-3 ovarian
IGROV1 ovarian = tested on: IGROV1 ovarian
OVCAR-3 ovarian = tested on: OVCAR-3 ovarian
HS 578T breast = tested on: HS 578T breast
NCI/ADR-RES ovarian = tested on: NCI/ADR-RES ovarian
T-47D breast = tested on: T-47D breast
BT-549 breast = tested on: BT-549 breast
MDA-MB-435 melanoma = tested on: MDA-MB-435 melanoma
SW-620 colon = tested on: SW-620 colon
MCF7 breast = tested on: MCF7 breast
HCT-116 colon = tested on: HCT-116 colon
HCC-2998 colon = tested on: HCC-2998 colon
KM12 colon = tested on: KM12 colon

Measured: growth

CN1CCN(c2ccc3nc(-c4cc(C(C)(C)C)c(O)c(C(C)(C)C)c4)[nH]c3c2)CC1
active: SR leukemia -14.5% | RPMI-8226 leukemia -24.2% | MDA-MB-435 melanoma 0.049%
inactive: OVCAR-8 ovarian 94.1% | OVCAR-5 ovarian 91.6% | OVCAR-4 ovarian 75.9% | SK-OV-3 ovarian 83.9% | IGROV1 ovarian 88% | OVCAR-3 ovarian 74.4% | HS 578T breast 71.9% | NCI/ADR-RES ovarian 86.8% | T-47D breast 63.2% | BT-549 breast 98.2% | SW-620 colon 14.7% | MCF7 breast 35.6% | HCT-116 colon 23.3% | HCC-2998 colon 25.2%

CCNC(=S)NNC(=O)c1cc2ccc1CCc1ccc(cc1)CC2
inactive: SR leukemia 101% | RPMI-8226 leukemia 102% | OVCAR-8 ovarian 102% | OVCAR-5 ovarian 96.2% | OVCAR-4 ovarian 106% | SK-OV-3 ovarian 123% | IGROV1 ovarian 103% | OVCAR-3 ovarian 98.6% | HS 578T breast 102% | NCI/ADR-RES ovarian 101% | T-47D breast 95.8% | BT-549 breast 102% | MDA-MB-435 melanoma 100% | SW-620 colon 101% | MCF7 breast 93.6% | HCT-116 colon 92.5% | HCC-2998 colon 103% | KM12 colon 102%

O=C1CCC(NC(=S)Nc2ccccc2)N1 (stereo not given)
inactive: SR leukemia 93.8% | RPMI-8226 leukemia 101% | OVCAR-8 ovarian 107% | OVCAR-5 ovarian 111% | OVCAR-4 ovarian 107% | SK-OV-3 ovarian 117% | IGROV1 ovarian 102% | OVCAR-3 ovarian 106% | HS 578T breast 105% | NCI/ADR-RES ovarian 96.9% | T-47D breast 103% | BT-549 breast 114% | MDA-MB-435 melanoma 109% | SW-620 colon 107% | MCF7 breast 97.3% | HCT-116 colon 97.6% | HCC-2998 colon 98.7% | KM12 colon 98%

O=C1c2cccnc2C(=O)c2nc3cc(N4CCN(C5CC5)CC4)ccc3nc21
active: SR leukemia -10% | OVCAR-8 ovarian -15.2% | OVCAR-5 ovarian -82.3% | OVCAR-4 ovarian -87.8% | SK-OV-3 ovarian -78.6% | IGROV1 ovarian -13.8% | OVCAR-3 ovarian -1.56% | HS 578T breast -36.5% | BT-549 breast -93.7% | MDA-MB-435 melanoma -87.4% | SW-620 colon -37.8% | MCF7 breast -56.1% | HCT-116 colon 0.851% | HCC-2998 colon -80.8% | KM12 colon 9.27%
inactive: RPMI-8226 leukemia 25.3% | NCI/ADR-RES ovarian 20.1% | T-47D breast 22.5%

CN1C(=O)N(C)[C@H]2NC(NN)=N[C@H]21
inactive: SR leukemia 100% | RPMI-8226 leukemia 118% | OVCAR-8 ovarian 103% | OVCAR-5 ovarian 98.8% | OVCAR-4 ovarian 103% | SK-OV-3 ovarian 121% | IGROV1 ovarian 98.9% | OVCAR-3 ovarian 109% | HS 578T breast 95.2% | NCI/ADR-RES ovarian 105% | T-47D breast 91.7% | BT-549 breast 101% | MDA-MB-435 melanoma 101% | SW-620 colon 103% | MCF7 breast 97.8% | HCT-116 colon 96.9% | HCC-2998 colon 102% | KM12 colon 105%

Clc1ccc2c(c1)c(-c1ccccc1)nc1nncn12
inactive: SR leukemia 83.8% | RPMI-8226 leukemia 103% | OVCAR-8 ovarian 106% | OVCAR-5 ovarian 115% | OVCAR-4 ovarian 121% | SK-OV-3 ovarian 107% | IGROV1 ovarian 109% | OVCAR-3 ovarian 110% | HS 578T breast 106% | NCI/ADR-RES ovarian 101% | T-47D breast 98.2% | BT-549 breast 99.8% | MDA-MB-435 melanoma 113% | SW-620 colon 116% | MCF7 breast 99% | HCT-116 colon 106% | HCC-2998 colon 113% | KM12 colon 103%

CCCCCCCCOc1ccc(/C=N/Nc2cc(C)nc3ccc(Cl)cc23)cc1
inactive: OVCAR-5 ovarian 27.1% | SK-OV-3 ovarian 90.3% | HS 578T breast 46.9% | T-47D breast 56% | BT-549 breast 111%
active: SR leukemia -23.3% | RPMI-8226 leukemia -3.13% | OVCAR-8 ovarian -34.3% | OVCAR-4 ovarian -69.7% | IGROV1 ovarian -84.6% | OVCAR-3 ovarian -93.1% | NCI/ADR-RES ovarian -22% | MDA-MB-435 melanoma -19.8% | SW-620 colon -70.4% | MCF7 breast -69.7% | HCT-116 colon -69.9% | HCC-2998 colon -58.6% | KM12 colon -72.9%

COc1cc(NCC(C)(O)CN(CC(C)C)CC(C)C)c2nc(C)ccc2c1 (stereo not given)
inactive: SR leukemia 87.7% | RPMI-8226 leukemia 68.6% | OVCAR-8 ovarian 86.9% | OVCAR-5 ovarian 89.5% | OVCAR-4 ovarian 23.2% | SK-OV-3 ovarian 98.6% | IGROV1 ovarian 73.4% | OVCAR-3 ovarian 24.8% | HS 578T breast 83.9% | NCI/ADR-RES ovarian 79.6% | BT-549 breast 92.4% | MDA-MB-435 melanoma 102% | SW-620 colon 86.5% | HCT-116 colon 66.3% | HCC-2998 colon 75.5% | KM12 colon 63.2%
active: T-47D breast 7.65% | MCF7 breast -46.1%

Clc1ccc(C2CC(c3cccc(Nc4ccncc4)c3)=NN2c2cc(Cl)cc(Cl)c2)cc1 (stereo not given)
active: SR leukemia 6.05% | OVCAR-8 ovarian -7.8% | SW-620 colon -73.1% | MCF7 breast -8.62% | HCT-116 colon -74.2% | KM12 colon 9.65%
inactive: RPMI-8226 leukemia 43.4% | OVCAR-5 ovarian 84.4% | OVCAR-4 ovarian 33.7% | SK-OV-3 ovarian 90.7% | IGROV1 ovarian 44.6% | OVCAR-3 ovarian 76.9% | HS 578T breast 78% | NCI/ADR-RES ovarian 68.3% | T-47D breast 86.4% | BT-549 breast 104% | MDA-MB-435 melanoma 12.7% | HCC-2998 colon 19.6%

CC(C)Sc1nc(NN)c(C#N)c(-c2ccccc2)n1
inactive: SR leukemia 109% | RPMI-8226 leukemia 100% | OVCAR-8 ovarian 96.6% | OVCAR-5 ovarian 92.8% | OVCAR-4 ovarian 94.5% | SK-OV-3 ovarian 108% | IGROV1 ovarian 86.3% | OVCAR-3 ovarian 100% | HS 578T breast 93.6% | NCI/ADR-RES ovarian 99.8% | T-47D breast 90.4% | BT-549 breast 79.3% | MDA-MB-435 melanoma 103% | SW-620 colon 94.9% | MCF7 breast 90.9% | HCT-116 colon 87.9% | HCC-2998 colon 100% | KM12 colon 101%

Cc1ccc(O)c(C(=O)O)c1
inactive: SR leukemia 101% | RPMI-8226 leukemia 103% | OVCAR-8 ovarian 112% | OVCAR-5 ovarian 108% | OVCAR-4 ovarian 122% | SK-OV-3 ovarian 106% | IGROV1 ovarian 95.3% | OVCAR-3 ovarian 107% | HS 578T breast 108% | NCI/ADR-RES ovarian 111% | T-47D breast 106% | BT-549 breast 111% | MDA-MB-435 melanoma 111% | SW-620 colon 104% | MCF7 breast 104% | HCT-116 colon 108% | HCC-2998 colon 110% | KM12 colon 108%

C=C1C(=O)O[C@H]2[C@H]1CC/C(CNC(=O)/C=C/c1ccc(Br)cc1)=C\CC[C@@]1(C)O[C@@H]21
inactive: OVCAR-4 ovarian 44.7% | SK-OV-3 ovarian 46.6% | NCI/ADR-RES ovarian 38.5% | KM12 colon 36.4%
active: SR leukemia 0.986% | RPMI-8226 leukemia -33.7% | OVCAR-8 ovarian 2.52% | OVCAR-5 ovarian -51.4% | IGROV1 ovarian -27.9% | OVCAR-3 ovarian -91.4% | HS 578T breast -7.13% | T-47D breast -41.3% | BT-549 breast -59.7% | MDA-MB-435 melanoma -47.8% | SW-620 colon -78.5% | MCF7 breast -66.7% | HCT-116 colon -81.4% | HCC-2998 colon -92.6%

C#Cc1cccc(NC(=O)Nc2ccc(NC(=O)CCl)cc2)c1
inactive: MDA-MB-435 melanoma 21.7% [8.25 µM] | MCF7 breast 14.1% [8.25 µM] | HCC-2998 colon 82.6% [8.25 µM]
active: SR leukemia -36.4% [8.25 µM] | RPMI-8226 leukemia -37.1% [8.25 µM] | OVCAR-8 ovarian -14.9% [8.25 µM] | OVCAR-5 ovarian -14.5% [8.25 µM] | OVCAR-4 ovarian -50.8% [8.25 µM] | SK-OV-3 ovarian -86.7% [8.25 µM] | IGROV1 ovarian -88% [8.25 µM] | OVCAR-3 ovarian -88% [8.25 µM] | HS 578T breast -4.85% [8.25 µM] | NCI/ADR-RES ovarian -8.33% [8.25 µM] | T-47D breast -40.2% [8.25 µM] | BT-549 breast -64.2% [8.25 µM] | SW-620 colon -61.7% [8.25 µM] | HCT-116 colon -0.386% [8.25 µM] | KM12 colon -27.2% [8.25 µM]

CN1CCN(c2ccc(NC3=C(Cl)C(=O)c4ncccc4C3=O)cc2C#N)CC1
inactive: RPMI-8226 leukemia 37.7% | OVCAR-8 ovarian 26.8% | OVCAR-5 ovarian 73.5% | SK-OV-3 ovarian 86.3% | HS 578T breast 61.4% | NCI/ADR-RES ovarian 73.1% | BT-549 breast 96.3% | HCC-2998 colon 96.7% | KM12 colon 105%
active: SR leukemia 3.52% | OVCAR-4 ovarian -97.7% | IGROV1 ovarian -29.1% | OVCAR-3 ovarian -63.7% | T-47D breast -33.3% | MDA-MB-435 melanoma -92.9% | SW-620 colon -75.3% | MCF7 breast -59.9% | HCT-116 colon -56.7%

FC(F)(F)c1cccc(Nc2ccccc2)c1
inactive: SR leukemia 88.2% | RPMI-8226 leukemia 104% | OVCAR-8 ovarian 101% | OVCAR-5 ovarian 95.4% | OVCAR-4 ovarian 108% | SK-OV-3 ovarian 119% | IGROV1 ovarian 102% | OVCAR-3 ovarian 118% | HS 578T breast 105% | NCI/ADR-RES ovarian 96.2% | T-47D breast 101% | BT-549 breast 98.2% | MDA-MB-435 melanoma 101% | SW-620 colon 101% | MCF7 breast 93.5% | HCT-116 colon 95.2% | HCC-2998 colon 98.9% | KM12 colon 102%

COc1ccc(/C=N/C2=C(C#N)C(c3ccccc3[N+](=O)[O-])c3ccc4ccccc4c3O2)cc1 (stereo not given)
inactive: SR leukemia 89.4% | RPMI-8226 leukemia 90.3% | OVCAR-8 ovarian 95.1% | OVCAR-5 ovarian 105% | OVCAR-4 ovarian 91.5% | SK-OV-3 ovarian 101% | IGROV1 ovarian 54.6% | OVCAR-3 ovarian 77.4% | HS 578T breast 95.3% | NCI/ADR-RES ovarian 95.8% | T-47D breast 79.4% | BT-549 breast 92.8% | MDA-MB-435 melanoma 98.5% | SW-620 colon 97.8% | MCF7 breast 56.4% | HCT-116 colon 83.3% | HCC-2998 colon 106% | KM12 colon 95.9%

c1ccc(N2N=C(c3cccc(Nc4ccncc4)c3)CC2c2ccc3c(c2)OCO3)cc1 (stereo not given)
inactive: OVCAR-8 ovarian 21.7% | OVCAR-5 ovarian 43.7% | OVCAR-4 ovarian 33.6% | SK-OV-3 ovarian 22.1% | IGROV1 ovarian 16% | HS 578T breast 23.8% | T-47D breast 48.5% | BT-549 breast 80% | HCT-116 colon 63.3%
active: SR leukemia 4.46% | RPMI-8226 leukemia 2.64% | OVCAR-3 ovarian 7.28% | NCI/ADR-RES ovarian -1.79% | MDA-MB-435 melanoma -73.2% | SW-620 colon -53.6% | MCF7 breast 2.01% | HCC-2998 colon 0.363% | KM12 colon 8.25%
